In PubChem BioAssay (NCI):
“And” between values parts separate entries of the source, which are not always exact repeats. Identical values can stand only once. Compounds without any hit were thinned out: in the full panel of roughly 83,000, 20% have a hit.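 The test compound was applied at a single concentration to cells in 96-well plates for 48 hours, and percent growth was recorded.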 The source made the active and inactive calls. Rule for the calls: active = growth percent below 10; inactive = the rest.

Test system: MDA-MB-468 breast
Assay: NCI-60 one-dose screen, 48 h (100 = growth as untreated, 0 = no growth, -100 = all killed)
Settings: 10 µM unless noted

| Structure (SMILES) | growth |
| --- | --- |
| COC(=O)C(C(=O)OC)C(Br)C(Br)C(Br)c1ccccc1 (stereo not given) | 36.7% (inactive) |
| COc1cc(NC(=O)Nc2cnc(Nc3ccc(N4CCOCC4)cc3)nc2Oc2ccc(F)cc2)cc(OC)c1 | 95.5% (inactive) |
| COc1ccc(-c2cnoc2-c2ccc(OC)cc2O)cc1 | 1% (active) |
| OCCN(CCO)C(=S)S | 102% (inactive) |
| C#C[C@]1(O)CC[C@H]2[C@@H]3CC=C4c5sc(N=C(N)N)nc5CC[C@]4(C)[C@H]3CC[C@@]21C | -31.7% (active) |
| COc1ccc(/C=C/c2nc(N3CCOCC3)c3cc(F)c(F)cc3n2)cc1OC | -6.96% (active) |
| COc1ccc(-c2nn(-c3cccc(Cl)c3)cc2C2CC(c3ccccc3)=NN2C(C)=O)cc1 (stereo not given) | 80.9% (inactive) |
| c1cnc2[nH]cc(-c3csc(-c4cn(CCCN5CCOCC5)c5ccccc45)n3)c2c1 | 26.2% (inactive) |
| CC1=CC[C@@H]2CC[C@]3(C)[C@H](CC[C@@H]4[C@@]5(C)CCCNC(C)(C)[C@@H]5CC[C@]43C)[C@H]2[C@@H]1C | -47.2% (active) |
| COC12C=C/C(=C(/C(=O)OCc3ccccn3)C(=O)CCCCCCCCC3(OC)C=C/C(=C(/C(=O)OCc4ccccn4)C(=O)CCCCCCCC1)O3)O2 | -32.5% (active) |
| O=C1/C(=C/c2ccc(O)cc2)COc2ccc(-c3ccccc3)cc21 | 65% (inactive) |
| COC(C(=O)[C@@H](O)[C@@H](C)O)[C@@H]1Cc2cc3cc(O[C@H]4C[C@@H](O[C@H]5C[C@@H](O)[C@H](O)C(C)O5)[C@H](O)C(C)O4)c(C)c(O)c3c(O)c2C(=O)[C@H]1O[C@H]1C[C@@H](O[C@H]2C[C@@H](O[C@H]3C[C@@H](O)[C@H](OC)C(C)O3)[C@@H](O)C(C)O2)[C@H](O)C(C)O1 (stereo not given in full) | -60% (active) |
| CCNCCNc1cc(-c2ccc(C#N)cc2)c(C#N)c2nc3ccccc3n12 | -14.1% (active) |
| O=C(NCCc1nccs1)c1cnc2c(S)cccc2c1 | 16.5% (inactive) |
| Cc1oc(-c2ccc(Cl)cc2Cl)cc1C(=O)Nc1nccs1 | 94.4% (inactive) |
| O=C(CSc1nnc(-c2cccs2)n1-c1ccccc1)Nc1ccccc1F | 67.1% (inactive) |
| Cn1c2ccccc2c2c3c(c4c5ccccc5n(CCCCCC#N)c4c21)C(=O)N(O)C3=O | -49.5% (active) |
| COC(=O)CNC(=O)[C@H](Cc1ccccc1)NCc1ccncc1 | 97.4% (inactive) |
| O=CCCCC(O)C=O (stereo not given) | 98.9% (inactive) |
| Oc1c(Br)cc(Br)c2ccc(Cn3cc(-c4ccc(C(F)(F)F)cc4)nn3)nc12 | 30.8% (inactive) |

| Structure (SMILES) | growth |
| --- | --- |
| Cn1c2c(cc(S(=O)(=O)c3ccccc3)c1=O)CCc1c-2cnn1-c1cccc(Cl)c1 | 67% (inactive) |
| Cc1ccc2nc(Cl)c(Cn3nnnc3SCc3ccccc3)cc2c1 | 90.4% (inactive) |
| COC(=O)c1nc(=S)[nH]c(C(=O)OC)c1C(=O)c1ccccn1 | 19.3% (inactive) |
| O=C(/C(=C\c1c(-c2ccccc2)[nH]c2ccccc12)S(=O)(=O)c1ccccc1)c1ccccc1 | 32.9% (inactive) |
| O=S(=O)(NC1c2ccccc2C[C@H]1O)c1ccc(Cl)cc1Cl (stereo not given in full) | 85.7% (inactive) |
| N#C/C(=C\c1ccc(Cl)cc1Cl)C(N)=O | 96.3% (inactive) |
| O=C1CC23OC4ON=C(Br)C4C2C(O)c2ccccc2N13 (stereo not given) | 106% (inactive) |
| COc1ccc(N=c2nc3sc4cc(Cl)ccc4n3c(N)c2C#N)cc1 | -7.79% (active) |
| CCCCC(N)(C(=O)O)C1CCCC1 (stereo not given) | 107% (inactive) |
| O=C(CNC(=O)c1cccc2ccccc12)Nc1ccccc1Oc1ccc(O)cc1 | 27.5% [5 µM] (inactive) |
| COc1nc2ccc(C)cc2cc1-c1nc2c(cnn2-c2ccccc2)c(=O)[nH]1 | 69.4% (inactive) |
| Oc1c(CN2CCOCC2)cc(COCc2ccccc2)c2cccnc12 | 12.1% (inactive) |
| C#CCOc1ccc2ncnc(N3CCC(NC(=O)CCl)CC3)c2c1 | 15.4% [8.25 µM] (inactive) |
| O=S(=O)(NCCNc1nccc(-c2c(-c3ccc(F)cc3)nc3sccn23)n1)c1ccc(F)cc1 | 52.1% (inactive) |
| COc1c(CNC(=O)CCl)cc2[nH]c(C)cc2c1CNC(=O)CCl | 53.4% (inactive) |
| CCN(CC)CC(O)c1cc(-c2ccc(Cl)cc2)nc2cc(Cl)ccc12 (stereo not given) | -76.9% (active) |
| Oc1cc(O)c(Br)cc1Br | 101% (inactive) |
| CCCCCCCCCCCCC1CCC/C=C\CCC(=O)O1 (stereo not given) | 100% (inactive) |
| Cc1ncc(C(=O)Nc2ccc(CN3CCN(C)CC3)c(C(F)(F)F)c2)cc1C#Cc1cnc(N)c2ncccc12 | 63.1% (inactive) |
| COc1ccccc1/C=C/C(=O)/C=C/c1ccccc1OC | -61.8% (active) and -11.8% (active) |
